Compound activity: PubChem, several laboratories
This is a sample that favours compounds with a hit; in the whole collection about 4.3% have one here.
MITF TRPM1 HTS – activators of MITF-driven TRPM1 promoter reporter, primary screen, cell-based, SK-MEL-5, luciferase, single point | SK-MEL-5 TRPM1-promoter luciferase, 24 h; % of positive control, neutral wells = 0 | activation, % at 12.5 µM | AID 588334, 2011 | 0.75% of 300,000 active;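 active = mean activation of at least 80% with every replicate also reaching 80%; inconclusive = mean reaches 80% but some replicate falls short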;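 note: 0% = neutral control wells and 100% = parthenolide positive control wells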
MLL AF4-AF9 inh – inhibitors of AF4 peptide binding to AF9, primary screen, biochemical, AlphaScreen, biotin-AF4 peptide, FLAG-AF9, single point; Protein AF-9 (Homo sapiens), P42568; inhibition, % at 10 µM; 0.47% of 350,000 active; AID 651704, 2012;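 active = every replicate reaching a set inhibition limit, whatever the replicate mean, cut at about 25% in these data; inconclusive = mean inhibition reaches that limit but some replicates miss it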;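 note: 0% = plate neutral control median and 100% = total signal loss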
FGF22 binding – binders of human FGF22 protein, primary screen, FGF22 synaptogenesis inhibitor project, biophysical, thermal shift, single point; activity (Tm shift, normalised), % at 9.99 µM; Fibroblast growth factor 22 (Homo sapiens), Q9HCT0; recombinant FGF22 thermal shift, SYPRO orange fluorescence; percent of sucrose octasulfate shift, DMSO zero; 1.5% of 340,000 active;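 active = mean Tm shift, scaled 0 neutral to 100 positive control, at about 1.3% or above, every replicate too, limit read from the data; inconclusive = no clear call, values can overlap the other calls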
Target sequence (Q9HCT0 whole entry, looked up): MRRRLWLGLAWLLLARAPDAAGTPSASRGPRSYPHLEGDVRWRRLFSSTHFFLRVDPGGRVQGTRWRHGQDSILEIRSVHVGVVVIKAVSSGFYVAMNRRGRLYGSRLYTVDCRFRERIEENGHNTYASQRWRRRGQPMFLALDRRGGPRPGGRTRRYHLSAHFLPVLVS
SMARCA2 act – SMARCA2 (BRM) function activators, primary screen, cell-based, luminescence, high throughput; MG213 cells, MMTV-luciferase reporter, dexamethasone, overnight; activation, % at 9.1 µM; 1% of 370,000 active; in the data active = activation above about 7.8%;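 note: 0% = vehicle wells and 100% = reference activator wells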
Wnt act – Wnt/beta-catenin pathway activators, primary screen, cell-based, plate reader, single point; Wnt/beta-catenin reporter cell assay, activator; activation, % at 9.35 µM; 1.2% of 300,000 active; in the data active = activation above about 30%, passing the limit was not always enough; inconclusive = no clear call, values can overlap the other calls;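 note: 0% = neutral control wells and 100% = positive control wells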
esBAF inh – Bmi1 luciferase reporter increase in mESCs, primary screen, esBAF inhibitor project, mouse ES cells, Bmi1 luciferase knock-in, single point. 24 h; 100% = twice the neutral-well signal. reporter increase, % at 12.5 µM. 2% of 350,000 active. AID 602393, 2012; in the data active = activation above about 40%; inconclusive = no clear call, values can overlap the other calls;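 note: 0% = median of the plate's neutral control wells and 100% = double that signal; a rise in the Bmi1 reporter signal indicates esBAF inhibition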
An asterisk follows results filed as active; ? = inconclusive; · = not tested or not shown.

SMILES	MITF TRPM1 HTS	MLL AF4-AF9 inh	FGF22 binding	SMARCA2 act	Wnt act	esBAF inh
CC(=O)Nc1cn(-c2ccccc2)nc1-c1ccccc1	-12	0	0	-1	-1	0
Cn1nnnc1SCC(=O)N(C1CCCCC1)C1CCS(=O)(=O)C1 (stereo not drawn)	-4	0	43*	5	·	·
CO[C@H]1CN(C)C(=O)c2cc(NC(=O)c3ccc(F)cc3)ccc2OC[C@@H](C)NC[C@@H]1C	·	·	·	·	·	0
CN1CCN(C(=O)C[C@@H]2CC[C@@H](NC(=O)Cc3ccccn3)[C@@H](CO)O2)CC1	·	-4	0	·	·	-6
COc1cccc(Nc2nn3c(=O)c4ccccc4nc3s2)c1	114*	·	·	·	·	69*
CCN1CCN(Cc2ccccc2NC(=O)Nc2ccc(C)cc2)CC1	76	·	·	8	·	43*
CCc1cc2c(nc1CC)CCCN2S(=O)(=O)c1c(C)noc1C	·	-1	43*	-4	3	·
Cc1ccc(OCc2nnc(SC(C)C(=O)O)n2Cc2ccccc2)cc1 (stereo not drawn)	2	-3	42	0	0	·
COC(=O)C(Cc1ccc(O)cc1)NC(=O)c1ccc2c(c1)OCCO2 (stereo not drawn)	19	-29	0	3	10	55*
C[C@@H]1CCCCO[C@H](CN(C)S(=O)(=O)c2cccs2)[C@@H](C)CN([C@H](C)CO)C(=O)c2cc(NC(=O)c3ccncc3)ccc2O1	·	-4	-1	·	·	-7
CN(C)C(=O)c1ccc(-c2ccc([C@@H]3[C@H](C#N)N(C(=O)C4CCC4)[C@H]3CO)cc2)cc1	·	0	0	·	·	6
CC1=NN(C(N)=S)C(=O)C1N=Nc1ccc(S(N)(=O)=O)cc1 (stereo not drawn)	-5	-2	0	-1	-1	2
COc1ccc(C2(CNC(=O)C(=O)Nc3ccc(C)cc3)CCOCC2)cc1	26	-1	43*	1	-3	13
CCOc1ccc(-c2nnc(-c3cccs3)o2)cc1OCC	·	·	·	2	·	11
Clc1ccc(-c2noc(CN(Cc3ccccn3)CC3CCCO3)n2)cc1 (stereo not drawn)	-7	-1	43*	-1	-2	·
O=C(C[C@@H]1C=C[C@H](NC(=O)C2CCOCC2)[C@H](CO)O1)NCC1CCCCC1	·	-2	0	·	·	0
CC(=O)c1cccc(OCc2cc(C(=O)N(C)CCC3CCOCC3)no2)c1	63	0	0	1	21	52*
COc1ccc(C(=O)NCCn2cc(SCC(=O)N3CCOCC3)c3ccccc32)cc1	0	·	·	-3	·	42*
CCCNC(=O)C[C@H]1CC[C@@H]2[C@@H](COc3ccc(NC(=O)c4cccc(C(F)(F)F)c4)cc3C(=O)N2C)O1	·	0	0	·	·	-1
c1cncc(-c2noc(-c3cccc4ccccc34)n2)c1	54	4	0	0	16	58*
COc1ccccc1N/C=C/c1onc(C)c1[N+](=O)[O-]	-4	·	·	1	-2	·
NC(=O)c1cc(Cc2ccccc2)sc1NC(=O)c1ccco1	118*	-13	0	7	27	85*
C[C@@H]1CN([C@H](C)CO)C(=O)c2cc(NC(=O)Cc3ccccc3)ccc2O[C@@H]1CN(C)S(=O)(=O)c1cn(C)cn1	·	-3	0	·	·	-5
COC(=O)Nc1nncs1	4	-10	0	2	3	-8
CCN(C[C@H]1N[C@@](Cc2ccccc2)(C(=O)OC)[C@H]2C(=O)N(C)C(=O)[C@@H]12)C(=O)c1ccc(F)cc1	9	-3	43*	3	-1	-1
SMILES	MITF TRPM1 HTS	MLL AF4-AF9 inh	FGF22 binding	SMARCA2 act	Wnt act	esBAF inh
CCOC(=O)c1nccnc1C(=O)Nc1cccc(C(F)(F)F)c1	-13	1	0	3	-1	·
O=C1[C@@H]2[C@H](C(=O)N1c1ccccc1)[C@@]13COC[C@H](c4ccccc4)N1C(=O)[C@]2(C(=O)NCc1ccccc1)O3	·	1	0	·	·	·
Cc1ccc(OCC(=O)Nc2ccc3c(c2)ncn3C)cc1	5	-1	0	4	-2	-7
O=C(Nc1ccc(Nc2ccccc2)cc1)c1ccc(Br)o1	41	·	·	3	29	57*
CCN(C(=O)COC(=O)c1c(C)c(-c2ccccc2)nc2ccccc12)C1CCS(=O)(=O)C1 (stereo not drawn)	1	-1	0	-2	-2	-2
O=C(COC(=O)c1ccc2ncsc2c1)Nc1cccc(Cl)c1	10	-3	0	-2	-2	14
O=c1c2ccccc2nnn1CSc1nnc2ccccn12	·	·	·	4	53*	47*
O=C(N[C@@H]1C=C[C@H](CC(=O)N2CCc3ccccc3C2)O[C@H]1CO)C1CC1	·	0	0	·	·	-1
Cc1ccc(NCCC(=O)c2cccs2)cc1C	106*	16	42	3	-1	68*
NC(=O)c1nn(-c2ccc(Cl)cc2Cl)c(=O)cc1O	7	-3	44*	-1	0	·
CS(=O)(=O)N1CC(=O)N2[C@@H](CO)[C@H](c3ccc(C#CCc4ccccc4)cc3)[C@@H]2C1	·	1	1	·	·	·
O=C(Nc1ccccc1)c1cc(C2CCCCN2S(=O)(=O)c2cccs2)on1 (stereo not drawn)	·	3	0	1	28	82*
CCc1ccccc1Nc1nc(N)nc(CSCC(=O)Nc2ccc(C)c(C)c2)n1	-8	-1	0	-1	57*	·
C[C@@H]1CN([C@H](C)CO)S(=O)(=O)c2ccc(-c3cccnc3)cc2O[C@H]1CN(C)Cc1cccnc1	·	·	·	·	·	1
Cc1ccc(-c2cc(C(=O)N/N=C/c3ccoc3)c3ccccc3n2)cc1	5	0	0	0	1	8
COc1ccc(CN(C)C[C@H]2Oc3c(NC(=O)Nc4ccc(F)cc4)cccc3C(=O)N([C@H](C)CO)C[C@H]2C)cc1	·	3	0	·	·	-3
COc1ccc(C(=O)NNC2CC(=O)N(Cc3ccccc3)C2=O)cc1OC (stereo not drawn)	2	·	·	7.9*	·	0
CC(=O)Nc1cccc(NC(=O)CCCC(=O)O)c1	3	·	·	1	40*	-1
COc1ccc(-c2nc(C3CCCCC3)no2)cc1OC	106*	2	0	4	-2	60*
COc1ccc(-c2ccc(SCc3ccccn3)nn2)cc1OC	9	-1	0	0	-1	2
C[C@@H]1CCCCO[C@@H](CN(C)Cc2ccc3c(c2)OCO3)[C@H](C)CN([C@@H](C)CO)C(=O)c2cc(NC(=O)Nc3ccc(C(F)(F)F)cc3)ccc2O1	·	3	0	·	·	-3
CC1Oc2ccccc2C=C1/C=N/NC(=O)c1ccccc1 (stereo not drawn)	89*	·	·	1	37*	·
O=C(C1CCCCC1)N1[C@H](CO)[C@@H]2c3ccccc3NC[C@@H]21	·	-1	0	·	·	-3
